Data published in PubChem BioAssay AID431 (Sanford-Burnham Center for Chemical Genomics, 2006).
Among all 63,000 compounds or so, about 1,100 (1.7%) were called active. This is one part of a sample in which actives are shown more often than they occur.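 How the source made its calls: active means compounds whose percent cytotoxicity in the single-dose primary screen, scaled between solvent and toxic-drug controls, exceeds 50; inactive means the rest.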 Results with a measured potency or affinity are listed apart.

Test: viability loss of HPDE-C7K cells – cell-based, fluorescence, HTS, primary screen (AID 431);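 further: 0% = DMSO solvent wells and 100% = doxorubicin-treated wells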
Conditions: HPDE-C7K KRASV12 cells, Alamar Blue viability, 48 h; at 10 µM; stronger effect = higher value

| Structure (SMILES) | cytotoxicity |
| --- | --- |
| NC(=O)c1ccsc1NC(=O)c1nc(-c2ccccc2)n(-c2ccccc2)n1 | 9.4% (inactive) |
| CCOc1ccc2[nH]c(O)c(NC(C)=O)c2c1 | -16.9% (inactive) |
| O=C(O)c1ccc(N2CCCCC2)cc1 | -1.2% (inactive) |
| COc1ccc(-c2cc(C(F)(F)F)n3nc(C(=O)Nc4cc(C)on4)cc3n2)cc1OC | 8.1% (inactive) |
| COc1ccc(CCNc2c(C)c(C)nc3ncnn23)cc1 | 33.4% (inactive) |
| Nc1nonc1C(=O)NCCNC(=O)c1ccccc1F | 2.3% (inactive) |
| CCOC(=O)C(C)Oc1cccc2c(=O)n(CC(=O)NCc3ccco3)ccc12 (stereo not given) | 61.1% (active) |
| O=C(c1nc2nc(-c3ccc(Cl)cc3)cc(C(F)(F)F)n2n1)N1CCOCC1 | 3.6% (inactive) |
| O=C(C1CCN(S(=O)(=O)c2cccc3cccnc23)CC1)N1CCCC1 | 3.6% (inactive) |
| CCS(=O)(=O)CCSc1nc2ccccc2o1 | -13.9% (inactive) |
| CCc1ccc2oc(-c3cccc(NC(=O)c4cccnc4)c3)nc2c1 | 10.6% (inactive) |
| c1ccc2c(c1)nc(N1CCOCC1)c1c3ccccc3[nH]c21 | -52.3% (inactive) |
| CCOc1cc(C(=O)O)cc(Cl)c1OCC#N | -16.2% (inactive) |
| O=C(CNC(=O)c1ccco1)OCc1ccc(Cl)cc1 | -3% (inactive) |
| c1ccc(-c2oc3ncnc(NCCCN4CCOCC4)c3c2-c2ccccc2)cc1 | 59.8% (active) |
| CC1CCCC(C)N1C(=O)Cn1c(SCC(=O)Nc2ccc3c(c2)OCO3)nc2ccccc21 (stereo not given) | 8.4% (inactive) |
| CCOC(=O)c1[nH]c(C)c(/C(O)=C2\C(=O)C(=O)N(CCCn3ccnc3)C2c2ccncc2)c1C (stereo not given) | 11.3% (inactive) |
| COCCNC(=O)c1c(N)n(CCCn2ccnc2)c2nc3ccccc3nc12 | 6.1% (inactive) |
| CCCCCc1c(C)nc(NCc2ccccc2)[nH]c1=O | 2.9% (inactive) |
| Cc1sc2nc(CN3CCOCC3)nc(N3CCC(C(N)=O)CC3)c2c1C | 2.3% (inactive) |
| Cn1nccc1/C=C(/C#N)S(=O)(=O)c1ccccc1 | -21.9% (inactive) |
| O=C(c1ccc(COc2ccccc2Cl)o1)N1CCN(Cc2ccc3c(c2)OCO3)CC1 | 65.1% (active) |
| OCc1nnn(-c2cccc(C(F)(F)F)c2)c1CO | -2.5% (inactive) |
| C=C(C)COc1ccc(-c2nc(N)ncc2-c2ccc(OC)cc2)c(O)c1 | 120% (active) |
| Nc1nncn1C(=O)c1cccs1 | 9.5% (inactive) |

| Structure (SMILES) | cytotoxicity |
| --- | --- |
| Cc1ccc(-c2nn(C)c(=O)c3ccccc23)cc1CNC(=O)CN1CCOCC1 | 4.3% (inactive) |
| CSC1=C(C#N)C(c2ccc(Cl)cc2)C2=C(CC(C)(C)CC2=O)N1 (stereo not given) | 2.7% (inactive) |
| COc1ccc(OC)c(C2C(C(C)=O)=C(O)C(=O)N2CCN2CCOCC2)c1 (stereo not given) | 3.1% (inactive) |
| COc1cccc(C(=O)Nc2nnc(-c3ccc(F)cc3)o2)c1 | 10.3% (inactive) |
| COc1cc(-c2nnc(COc3ccc4cc(Br)ccc4c3)o2)cc(OC)c1OC | 75.7% (active) |
| O=C1c2ccccc2-c2onc3ccc(NCc4ccco4)c1c23 | 51.6% (active) |
| Cc1nc2ccc3nc(NC(=O)c4ccc5c(c4)OCCO5)sc3c2s1 | -0.1% (inactive) |
| CCCC(=O)Nc1sc2c(c1C#N)CCCC2 | 1.4% (inactive) |
| CCc1c(C)nc2cc(-c3ccc(OC)c(OC)c3)nn2c1N1CCCC1 | 19.1% (inactive) |
| COc1ccccc1-c1cc(C(F)(F)F)nc(S(=O)(=O)CCCC(=O)Nc2cc(C)on2)n1 | 27.3% (inactive) |
| CNC(=O)c1cc(S(=O)(=O)N(C)C)ccc1Cl | 2.1% (inactive) |
| CCOC(=O)CSC1=C(C#N)C(c2ccco2)C(C(=O)Nc2cccc(C(F)(F)F)c2)=C(C)N1 (stereo not given) | 28.1% (inactive) |
| COc1cc(OC)cc(C(=O)NCc2n[nH]c(=S)n2-c2ccccc2)c1 | -3.1% (inactive) |
| O=C(O)c1cc(-c2ccccc2)nc2ccccc12 | 2% (inactive) |
| C=CCn1c(SCc2ccccc2C#N)nnc1-c1cc(Br)ccc1O | 13.1% (inactive) |
| CSc1nnc(Cn2c(=O)sc3ccccc32)n1-c1ccccc1 | 13% (inactive) |
| CCOc1ccc(N2CC(=O)SC2=S)cc1 | -11.8% (inactive) |
| C=CCn1c(SCC(=O)NCc2ccco2)nnc1-c1ccc2ccccc2n1 | 16.6% (inactive) |
| COc1ccc(CCNC2CC(=O)N(CCc3ccc(OC)c(OC)c3)C2=O)cc1OC (stereo not given) | 6.1% (inactive) |
| CC(=O)N[C@H]1C[C@@H]1c1ccccc1 | 6.6% (inactive) |
| c1ccc(-c2csc(Nc3cccnc3)n2)nc1 | 4.5% (inactive) |
| CCCN(CCC)S(=O)(=O)c1ccc(C(=O)Nc2nnc(-c3cccc(OC)c3)o2)cc1 | 62.9% (active) |
| CCOC(=O)c1sc(NC(=O)CSc2n[nH]c(-c3ccccc3)n2)c(C#N)c1C | -1.8% (inactive) |
| O=C1C(C=Nc2ccccc2O)=C(O)c2ccccc21 | 13.8% (inactive) |
| O=C(COn1nnc2ccc(Cl)cc21)NCc1ccccc1 | 3.7% (inactive) |
